Test results from PubChem BioAssay (NCI).
About 79,000 compounds went through this panel and 15% of them were active in at least one assay; those are over-represented in the sample as a whole. Calls of active or inactive are those of the source. No stated cut-off is given here; in the data, active means growth inhibition above about 70%; inactive means the rest.

Experiments:
[1] = NCI Yeast Anticancer Drug Screen. Data for the rad50 strain (AID 155);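 further: 0% = growth of vehicle-only cultures of the same strain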; details: S. cerevisiae rad50 strain growth inhibition, stronger effect = higher value
In short: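 Yeast carrying a defined DNA repair defect were exposed to test compounds, and growth was compared with vehicle-treated controls to give percent inhibition.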

[2] = NCI Yeast Anticancer Drug Screen. Data for the mec2-1 strain (AID 157); details: S. cerevisiae mec2-1 strain, stronger effect = higher value
In short: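 Each compound was tested on mec2-1 yeast, a strain altered in DNA damage repair or cell cycle control. Growth inhibition is reported relative to vehicle.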

[3] = NCI Yeast Anticancer Drug Screen. Data for the sgs1 mgt1 strain (AID 161);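 further: 0% = growth of cultures given vehicle only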; details: S. cerevisiae sgs1 mgt1 strain, stronger effect = higher value
In short: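 Genetically altered yeast, compound exposure, growth inhibition relative to vehicle.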

[4] = NCI Yeast Anticancer Drug Screen. Data for the cln2 rad14 strain (AID 165);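 further: 0% = growth equal to vehicle treated cultures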; details: S. cerevisiae cln2 rad14 strain, stronger effect = higher value
In short: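 Test compounds were added to cln2 rad14 yeast cultures; inhibition of growth was then determined by comparison with vehicle treatment.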

[5] = NCI Yeast Anticancer Drug Screen. Data for the bub3 strain (AID 167); details: S. cerevisiae bub3 mutant strain, stronger effect = higher value
In short: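 Compounds were applied to a genetically altered yeast strain carrying a cell-cycle control defect. Growth inhibition was scored against vehicle-treated controls.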

[6] = NCI Yeast Anticancer Drug Screen. Data for the mlh1 rad18 strain (AID 175); details: S. cerevisiae mlh1 rad18 strain growth inhibition, stronger effect = higher value
In short: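 Inhibition values reflect reduced growth of mutant yeast versus vehicle-treated controls following compound exposure; the mutations affect DNA damage repair.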

[7] = at 5.0 µM (retest, dose inferred, filed as 0.5)
[8] = at 50.0 µM (retest, dose inferred, filed as 5.0)

Measured: growth inhibition

COc1cc(O)c2c(c1)C(=O)c1cc3c(c(O)c1C2=O)C(OC1OC(C)C(O)C(O)C1OC)C(OC)C(C)(O)C3=O (configuration not stated)
active: [1]; [7] 95% | [1]; [8] 99% | [1]; at 50.0 µM 92.5% | [2]; [8] 99% | [2]; at 50.0 µM 93.4% | [3]; [8] 99% | [3]; at 50.0 µM 93.7% | [4]; [8] 99% | [4]; at 50.0 µM 89.9% | [5]; [8] 99% | [5]; at 50.0 µM 93.3% | [6]; [8] 99% | [6]; at 50.0 µM 92.8%
inactive: [2]; [7] 35% | [3]; [7] 35% | [4]; [7] 12% | [5]; [7] 15% | [6]; [7] 58%

CCSSC12CCCN1C(=O)C(C)N(C)C2=O (configuration not stated)
active: [1]; [8] 79% | [1]; at 50.0 µM 77.6% | [2]; [8] 81% | [6]; [8] 84%
inactive: [1]; [7] 1% | [2]; [7] 9% | [2]; at 50.0 µM 16.4% | [3]; [7] 7% | [3]; [8] 49% | [3]; at 50.0 µM 11.6% | [4]; [7] 11% | [4]; [8] 58% | [4]; at 50.0 µM -61.4% | [5]; [7] 0% | [5]; [8] 53% | [5]; at 50.0 µM 19.8% | [6]; [7] 1% | [6]; at 50.0 µM 4.5%

CCOC(=O)N1CCN(C(=S)N/N=C(\C)c2ncccn2)CC1
inactive: [1]; [7] 4% | [2]; [7] 9% | [3]; [7] -5% | [4]; [7] -40% | [5]; [7] -22% | [6]; [7] -4%
active: [1]; [8] 99% | [1]; at 50.0 µM 99.4% | [2]; [8] 99% | [2]; at 50.0 µM 99.7% | [3]; [8] 99% | [3]; at 50.0 µM 99.4% | [4]; [8] 99% | [4]; at 50.0 µM 99.1% | [5]; [8] 99% | [5]; at 50.0 µM 99.5% | [6]; [8] 99% | [6]; at 50.0 µM 99.2%

CC1CCC(C)(C)c2cc([N+](=O)[O-])cc([N+](=O)[O-])c21 (configuration not stated)
inactive: [1]; [7] -1% | [1]; at 50.0 µM -6.5% | [2]; [7] 0% | [2]; at 50.0 µM -0.75% | [3]; [7] -4% | [3]; at 50.0 µM 26.2% | [4]; [7] 1% | [4]; at 50.0 µM -8.1% | [5]; [7] 18% | [6]; [7] -1% | [6]; at 50.0 µM 17.9%
active: [1]; [8] 99% | [2]; [8] 99% | [3]; [8] 99% | [4]; [8] 99% | [5]; [8] 99% | [5]; at 50.0 µM 80.2% | [6]; [8] 99%

O=[N+]([O-])c1ccc(Cl)c(C(Nc2nncs2)Nc2nncs2)c1
inactive: [1]; [7] -2% | [1]; at 50.0 µM 49.1% | [2]; [7] 2% | [2]; at 50.0 µM 23.9% | [3]; [7] -3% | [3]; [8] 61% | [3]; at 50.0 µM 61.7% | [4]; [7] 18% | [4]; at 50.0 µM 36.3% | [5]; [7] -5% | [5]; at 50.0 µM 20.4% | [6]; [7] -13% | [6]; at 50.0 µM 51.8%
active: [1]; [8] 91% | [2]; [8] 70% | [4]; [8] 84% | [5]; [8] 92% | [6]; [8] 84%

C=C(Br)CN1CCC2(c3ccccc3)C(O)C([Se]c3ccccc3)CCC12 (configuration not stated)
active: [1]; [7] 85% | [1]; [8] 85% | [1]; at 50.0 µM 83.1% | [2]; [7] 78% | [2]; [8] 78% | [2]; at 50.0 µM 84% | [3]; [7] 81% | [3]; [8] 81% | [3]; at 50.0 µM 78% | [4]; [7] 80% | [4]; [8] 80% | [4]; at 50.0 µM 83.3% | [5]; [7] 84% | [5]; [8] 84% | [5]; at 50.0 µM 84.8% | [6]; [7] 89% | [6]; [8] 89% | [6]; at 50.0 µM 82.8%

CCCCN(CCO)CC(O)Cn1cnc2c(N)ncnc21 (configuration not stated) (tested in a mixture with another compound)
inactive: [1]; [7] -12% | [1]; [8] -5% | [1]; at 50.0 µM 21.9% | [2]; [7] -12% | [2]; [8] -8% | [2]; at 50.0 µM -5.45% | [3]; [7] -18% | [3]; [8] 0% | [3]; at 50.0 µM -3.9% | [4]; [7] -18% | [4]; [8] -7% | [4]; at 50.0 µM 18.7% | [5]; [7] 1% | [5]; [8] -8% | [5]; at 50.0 µM 3.2% | [6]; [7] 3% | [6]; [8] -4% | [6]; at 50.0 µM 25.9%

C1=C(c2c(-c3ccccc3)[nH]c3ccccc23)Cc2ccccc21
active: [1]; [8] 93% | [2]; [8] 95% | [4]; [8] 93% | [5]; at 50.0 µM 71.4% | [6]; [8] 93%
inactive: [1]; [7] 3% | [1]; at 50.0 µM 12.6% | [2]; [7] 0% | [2]; at 50.0 µM 43.7% | [3]; [7] 0% | [3]; [8] 54% | [3]; at 50.0 µM 62.1% | [4]; [7] -12% | [4]; at 50.0 µM 30.2% | [5]; [7] -3% | [5]; [8] 58% | [6]; [7] 3% | [6]; at 50.0 µM 54.8%

c1ccc2nc3[nH]c4ccccc4c3cc2c1
active: [1]; [8] 87% | [1]; at 50.0 µM 85.2%
inactive: [1]; [7] 24% | [2]; [7] 18% | [2]; [8] 52% | [2]; at 50.0 µM 53.6% | [3]; [7] 14% | [3]; [8] 40% | [3]; at 50.0 µM 50.8% | [4]; [7] 22% | [4]; [8] 39% | [4]; at 50.0 µM 44.8% | [5]; [7] 18% | [5]; [8] 46% | [5]; at 50.0 µM 50.6% | [6]; [7] 18% | [6]; [8] 45% | [6]; at 50.0 µM 69.2%
